Data as given in PubChem BioAssay (NCATS).
Results filed as inconclusive are left out. The source made the active and inactive calls. Unless noted, the call rests on the fitted dose curve; in most records, active means well fitted cell-killing curve with a large enough effect; inconclusive means small, poorly fitted or top-dose-only effect, or effect the other way; inactive means flat fitted curve, though single readings scatter.

What was measured:
[1] = system: C33A; assay: Primary qHTS to identify gynecologic anti-cancer compounds using libraries of approved drugs and bioactive compounds (AID 1345084); details: Gynecologic cancer cell panel viability, ATPlite luminescence, 48 h; series mostly up to 57.5 µM; further: on the % scale 0 is the no-effect control and ±100 the full control effect; nearly all actives have a fitted effect of over 55% in size
Outline: (§1)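 ATP-based viability (ATPlite), 1,000 cells/well, 16 h pre-incubation, 48 h compound at 37 C, 5% CO2, 15 min RT before read.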

[2] = system: CAOV3; assay: as above; details: Gynecologic cancer cell panel viability, ATPlite luminescence, 48 h; series mostly up to 57.5 µM
Outline: as §1

[3] = system: CASKI; assay: as above; details: Gynecologic cancer cell panel viability, ATPlite luminescence, 48 h; series mostly up to 57.5 µM
Outline: as §1

[4] = system: Es-2; assay: as above; details: Gynecologic cancer cell panel viability, ATPlite luminescence, 48 h; series mostly up to 57.5 µM
Outline: as §1

[5] = system: HeLa; assay: as above; details: Gynecologic cancer cell panel viability, ATPlite luminescence, 48 h; series mostly up to 57.5 µM
Outline: as §1

[6] = system: Hek293T; assay: as above; details: Gynecologic cancer cell panel viability, ATPlite luminescence, 48 h, control line for the selectivity index; series mostly up to 57.5 µM
Outline: as §1

[7] = system: JEG-3; assay: as above; details: Gynecologic cancer cell panel viability, ATPlite luminescence, 48 h; series mostly up to 57.5 µM
Outline: as §1

[8] = system: OV90; assay: as above; details: Gynecologic cancer cell panel viability, ATPlite luminescence, 48 h; series mostly up to 57.5 µM
Outline: as §1

[9] = system: PA-1; assay: as above; details: Gynecologic cancer cell panel viability, ATPlite luminescence, 48 h; series mostly up to 57.5 µM
Outline: as §1

[10] = system: SKOV3; assay: as above; details: Gynecologic cancer cell panel viability, ATPlite luminescence, 48 h; series mostly up to 57.5 µM
Outline: as §1

[11] = system: Tov-21-G; assay: as above; details: Gynecologic cancer cell panel viability, ATPlite luminescence, 48 h; series mostly up to 57.5 µM
Outline: as §1

[12] = system: Tov112D; assay: as above; details: Gynecologic cancer cell panel viability, ATPlite luminescence, 48 h; series mostly up to 57.5 µM
Outline: as §1

[13] = target: Nuclear receptor subfamily 1 group I member 2 (Rattus norvegicus) (UniProt Q9R1A7); assay: qHTS assay for small molecule activators of the rat pregnane X receptor (rPXR) signaling pathway (AID 651751; call rule not given here; further: 0% is about no effect); details: rPXR reporter cells, luciferase (One-Glo), 24 h
Sequence of Nuclear receptor subfamily 1 group I member 2 (Rattus norvegicus) (Q9R1A7 whole entry, looked up): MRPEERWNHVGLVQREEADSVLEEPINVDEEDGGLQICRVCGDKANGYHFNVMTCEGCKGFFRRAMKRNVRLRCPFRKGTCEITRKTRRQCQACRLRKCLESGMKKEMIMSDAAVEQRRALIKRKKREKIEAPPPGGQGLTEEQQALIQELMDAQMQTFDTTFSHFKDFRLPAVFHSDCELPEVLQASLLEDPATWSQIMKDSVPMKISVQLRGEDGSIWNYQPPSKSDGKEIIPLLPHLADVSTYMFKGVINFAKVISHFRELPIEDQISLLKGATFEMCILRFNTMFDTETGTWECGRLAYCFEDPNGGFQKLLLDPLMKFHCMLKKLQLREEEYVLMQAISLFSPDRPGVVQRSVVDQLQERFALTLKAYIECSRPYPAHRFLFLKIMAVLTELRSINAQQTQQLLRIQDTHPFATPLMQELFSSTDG

CC(C)C(NC(=O)c1ccc2ccccc2n1)C(=O)NC(CC(=O)O)C(=O)COc1c(F)cccc1F (stereo not drawn)
inactive: Potency [1] | Potency [2] | Potency [3] | Potency [4] | Potency [5] | Potency [6] | Potency [7] | Potency [8] | Potency [9] | Potency [10] | Potency [11] | Potency [12]

CCC(C)C(=O)OC1CC(C)C=C2C=CC(C)C(CCC(O)CC(O)CC(=O)O)C21 (stereo not drawn)
inactive: Potency [1] | Potency [2] | Potency [3] | Potency [4] | Potency [5] | Potency [6] | Potency [7] | Potency [8] | Potency [9] | Potency [10] | Potency [11] | Potency [12]

N#C[C@@H]1C[C@H](F)CN1C(=O)CNC1[C@H]2CN(C(=O)c3ccc(F)cc3)C[C@@H]12 (stereo partly drawn)
inactive: Potency [1] | Potency [2] | Potency [3] | Potency [4] | Potency [5] | Potency [6] | Potency [7] | Potency [8] | Potency [9] | Potency [10] | Potency [11] | Potency [12]

CCCC(=O)C1CCN(c2ncnc3c2CN(C(=O)c2ccc(-c4ccccc4)cc2)CC3)CC1
inactive: Potency [1] | Potency [2] | Potency [3] | Potency [4] | Potency [5] | Potency [6] | Potency [7] | Potency [8] | Potency [9] | Potency [10] | Potency [11] | Potency [12]

C/C(=C/CO)CC[C@@H]1[C@@](C)(O)CCC2C(C)(C)CCC[C@]21C (stereo partly drawn)
inactive: Potency [1] | Potency [2] | Potency [3] | Potency [4] | Potency [5] | Potency [6] | Potency [7] | Potency [8] | Potency [9] | Potency [11] | Potency [12]

CC(C)=CCC[C@](C)(O[C@@H]1O[C@H](CO[C@@H]2O[C@H](CO)[C@@H](O)[C@H](O)[C@H]2O)[C@@H](O)[C@H](O)[C@H]1O)C1CC[C@]2(C)[C@@H]1[C@H](O)CC1[C@@]3(C)CC[C@H](O[C@@H]4O[C@H](CO)[C@@H](O)[C@H](O)[C@H]4O[C@@H]4O[C@H](CO)[C@@H](O)[C@H](O)[C@H]4O)C(C)(C)[C@@H]3CC[C@]12C (stereo partly drawn)
inactive: activity change, negative = cytotoxicity [1] 0.112% [at 11.6 µM] | activity change, negative = cytotoxicity [2] 10.1% [at 11.6 µM] | activity change, negative = cytotoxicity [3] 27.8% [at 11.6 µM] | activity change, negative = cytotoxicity [4] -0.241% [at 11.6 µM] | activity change, negative = cytotoxicity [5] -0.531% [at 11.6 µM] | activity change, negative = cytotoxicity [6] -3.2% [at 11.6 µM] | activity change, negative = cytotoxicity [7] -5.88% [at 11.6 µM] | activity change, negative = cytotoxicity [8] 2.46% [at 11.6 µM] | activity change, negative = cytotoxicity [9] 0.278% [at 11.6 µM] | activity change, negative = cytotoxicity [11] 1.55% [at 11.6 µM] | activity change, negative = cytotoxicity [12] 0.741% [at 11.6 µM]

CC1(C)CCC2(C(=O)OC3OC(CO)C(O)C(O)C3O)CCC3(C)C(=CCC4C5(C)CCC(O)C(C)(C(=O)O)C5CCC43C)C2C1O (stereo not drawn)
inactive: Potency [1] | Potency [2] | Potency [3] | Potency [4] | Potency [5] | Potency [6] | Potency [7] | Potency [8] | Potency [9] | Potency [11] | Potency [12]

CC(C)c1cc(C(=O)N2CC[C@@H](NC(=O)C3CC3)C2)n[nH]1
inactive: Potency [1] | Potency [2] | Potency [3] | Potency [4] | Potency [5] | Potency [6] | Potency [7] | Potency [8] | Potency [9] | Potency [11] | Potency [12]

Cc1cccc(C)c1OCc1cc(C(=O)N2CCC(c3ccncc3)CC2)no1
inactive: Potency [1] | Potency [2] | Potency [3] | Potency [4] | Potency [5] | Potency [6] | Potency [7] | Potency [8] | Potency [9] | Potency [11] | Potency [12]

CC(=O)C=C=C1C(C)(C)CC(O[C@@H]2O[C@H](CO)[C@@H](O)[C@H](O)[C@H]2O)CC1(C)O (stereo partly drawn)
inactive: Potency [1] | Potency [2] | Potency [3] | Potency [4] | Potency [5] | Potency [6] | Potency [7] | Potency [8] | Potency [9] | Potency [11] | Potency [12]

Cc1ccccc1CN1C2=NCCN2C(=O)C2=C1CCN(Cc1ccccc1)C2
inactive: Potency [1] | Potency [2] | Potency [3] | Potency [4] | Potency [5] | Potency [6] | Potency [7] | Potency [8] | Potency [9] | Potency [11] | Potency [12]

Cn1c2ccc(F)cc2c2c(C(=O)N3CCCC3)cn(-c3ccccc3)c(=O)c21
inactive: Potency [1] | Potency [2] | Potency [3] | Potency [4] | Potency [5] | Potency [6] | Potency [7] | Potency [8] | Potency [9] | Potency [10] | Potency [11] | Potency [12]

CCC(O)C(C)C1CCC(C(C)C(=O)O)O1 (stereo not drawn)
inactive: Potency [1] | Potency [2] | Potency [3] | Potency [4] | Potency [5] | Potency [6] | Potency [7] | Potency [8] | Potency [9] | Potency [11] | Potency [12]

COc1cc2ncnc(Nc3ccc(O)cc3)c2cc1OC
inactive: Potency [1] | Potency [2] | Potency [3] | Potency [4] | Potency [5] | Potency [6] | Potency [7] | Potency [8] | Potency [9] | Potency [10] | Potency [12]

CC(=O)O[C@@H]1CC(C)=C2[C@H]1[C@H](C)CC[C@H]2/C=C(\C)C(=O)O
inactive: Potency [1] | Potency [2] | Potency [3] | Potency [4] | Potency [5] | Potency [6] | Potency [7] | Potency [8] | Potency [9] | Potency [10] | Potency [11] | Potency [12] | max response [13] -4.19%

Cc1ccc(Cc2c(C)nc3nc(SCC(=O)NCCN4CCNCC4)nn3c2C)cc1
inactive: Potency [1] | Potency [2] | Potency [3] | Potency [4] | Potency [5] | Potency [6] | Potency [7] | Potency [8] | Potency [9] | Potency [11] | Potency [12]
